# Test results as given in PubChem BioAssay (EPA / NIEHS).
# Where “and” joins values, the source holds several entries; their conditions need not be identical. Identical values can stand only once. Inconclusive results are not listed. Some structures have more than one record in an assay (separate samples or runs), and their calls can disagree. Calls of active or inactive are those of the source. How the source made its calls: active means hit-call score of the fitted dose curve at least 0.9, where 1 is the maximum; inconclusive means response in the unintended direction; inactive means score below 0.9.
# Target: Cellular tumor antigen p53 (Homo sapiens) (UniProt P04637)
# Experiment: TOX21_p53_BLA_p3_ratio: Tox21 HCT-116 p53 Agonism Beta-lactamase Assay, Ratio, Phase 3 (AID 2283596)
# Description: TOX21_p53_BLA_p3 is a cell-based, single-readout assay that uses HCT116, a human intestinal cell line, […] in a 1536-well plate.TOX21_p53_BLA_p3_ratio is an assay readout measuring reporter gene via receptor activity and designed using inducible reporter (beta lactamase induction) detected with GAL4 b-lactamase reporter gene. The signal is derived from the ratio of cleaved (ch2) to uncleaved (ch1) reporter gene substrate used as the measure of target activity.Data from the assay component TOX21_p53_BLA_p3_ratio was analyzed into 1 assay endpoint. This assay endpoint, TOX21_p53_BLA_p3_ratio, was analyzed in the positive analysis fitting direction relative to DMSO as the negative control and baseline of activity. Using a type of inducible reporter, gain-of-signal activity can be used to understand changes in the reporter gene as they relate to the gene TP53. Furthermore, this assay endpoint can be referred to as a primary readout, because this assay has produced multiple assay endpoints where this ratio serves a reporter gene function to understand target activity. To generalize the intended target to other relatable targets, this assay endpoint is annotated to the DNA binding intended target family, where the subfamily is tumor suppressor.
# Thawing Method: Place 14 mL of pre-warmed thaw medium into a 15 mL of conical tub. Remove the vial of cells to be thawed from liquid nitrogen and thaw rapidly by placing at 37C in a water bath with gentle agitation for 1-2 minutes. Decontaminate the vial by wiping with 70% ethanol before opening in a biological safety cabinet. Transfer the vial contents drop-wise into 14 mL of thaw medium in a sterile 15-mL conical tub. Centrifuge cells at 900 rpm for 4 minutes and resuspend in thaw medium. Transfer contents to the T75 tissue culture flask containing Thaw Medium and place flask in a humidified 37C/5% CO2 incubator. Switch to growth medium at first passage.Propagation Method: Aspirate medium, rinse once in DPBS, add 0.25% Trypsin/EDTA and swirl to coat the cell evenly. Add an equal volume of Growth Medium to inactivate Trypsin after 2-3 minutes incubation at 37C. Centrifuge cells at 900 rpm for 4 minutes and resuspend in growth medium. Cell should be passage or fed at least twice a week.Assay Protocol: Harvest cells from culture in growth medium and resuspend in assay medium. 2.2 Dispense 4000 cells/5 uL/well into 1536-well black/clear bottom plates using a Multidrop dispenser. After the cells were incubated at 37C for 5 hours, 23 nL of compounds dissolved in DMSO were transferred to the assay plate by a PinTool resulting in a 217-fold dilution. Incubate the plates for 16 hours at 37C, 5% CO2. Add 1 uL of 6X LiveBLAzer FRET B/G (CCF4-AM) Substrate Mixture to each well using a BioRAPTR dispenser and incubate the plates at room temperature for 2 hours. Measure fluorescence intensity at 460 and 530 nm emission and 405 nm excitation by an Envision detector. Data is expressed as the ratio of 460nm/530nm emissions. Add 4 uL of Cell-titer Glo to each well using BioRAPTR and incubate the plates at room temperature for 2 hours. Measure fluorescence intensity by a VewLux plate reader.
# Chain of Cellular tumor antigen p53 (Homo sapiens) (P04637 whole entry, looked up): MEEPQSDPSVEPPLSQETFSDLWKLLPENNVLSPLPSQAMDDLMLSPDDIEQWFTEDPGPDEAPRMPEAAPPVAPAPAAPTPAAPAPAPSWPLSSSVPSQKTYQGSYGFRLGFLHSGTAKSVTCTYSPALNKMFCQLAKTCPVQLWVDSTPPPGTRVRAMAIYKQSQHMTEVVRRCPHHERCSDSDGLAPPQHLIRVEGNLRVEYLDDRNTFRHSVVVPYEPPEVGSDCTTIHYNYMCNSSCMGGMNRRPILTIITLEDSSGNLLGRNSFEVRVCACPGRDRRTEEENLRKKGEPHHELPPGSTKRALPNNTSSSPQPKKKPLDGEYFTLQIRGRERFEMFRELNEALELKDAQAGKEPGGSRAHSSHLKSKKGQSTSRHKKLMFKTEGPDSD
Compound,outcome,AC50
CCOP(=S)(OCC)SCn1c(=O)oc2cc(Cl)ccc21,inactive,–
O=C(O)c1nc(Cl)ccc1Cl,inactive,–
CNC(=O)ON=CC(C)(C)SC,inactive,–
O=C(O)COc1nc(Cl)c(Cl)cc1Cl,inactive,–
CC(Oc1ccc(Cl)cc1Cl)C(=O)O (stereo not given),inactive,–
CCOC(=O)CC(SP(=S)(OC)OC)C(=O)OCC (stereo not given),inactive,–
CNC(=S)S,inactive,–
CON(C)C(=O)Nc1ccc(Cl)c(Cl)c1,inactive,–
Cc1c(F)c(F)c(COC(=O)C2C(/C=C(\Cl)C(F)(F)F)C2(C)C)c(F)c1F (stereo not given),inactive,–
CCc1nn(C)c(C(=O)NCc2ccc(C(C)(C)C)cc2)c1Cl,inactive,–
O=C(Nc1ccccc1)Nc1ccnc(Cl)c1,–,46.1 µM (active)
CO/C=C(/C(=O)OC)c1ccccc1Oc1cc(Oc2ccccc2C#N)ncn1,inactive,–
CCON=C(CC)C1=C(O)CC(c2c(C)cc(C)cc2C)CC1=O (stereo not given),inactive,–
Oc1ccccc1-c1ccccc1,inactive,–
CS/C(C)=N/OC(=O)N(C)SN(C)C(=O)O/N=C(\C)SC,inactive,–
COC(=O)c1ccccc1C(=O)OC,inactive,–
CCCCOC(=O)c1ccccc1C(=O)OCCCC,inactive,–
CN(C)C(=S)SSC(=S)N(C)C,inactive,29.3 µM (active)
C=CC1(C)OC(=O)N(c2cc(Cl)cc(Cl)c2)C1=O (stereo not given),inactive,–

Compound,outcome,AC50
Fc1ccc(Oc2ccnc3cc(Cl)cc(Cl)c23)cc1,–,89.1 µM (active)
COc1cnc(OC)n2nc(NS(=O)(=O)c3c(OCC(F)F)cccc3C(F)(F)F)nc12,inactive,–
CCCCC(CC)COC(=O)c1ccccc1C(=O)OCC(CC)CCCC (stereo not given),inactive,–
COC(=O)N(OC)c1ccccc1COc1ccn(-c2ccc(Cl)cc2)n1,–,1.51 µM (active)
OC(c1ccc(Cl)cc1)(c1cncnc1)c1ccccc1Cl (stereo not given),inactive,–
C#CCOS(=O)OC1CCCCC1Oc1ccc(C(C)(C)C)cc1 (stereo not given),inactive,2.53 µM (active)
CCOc1cc(Oc2ccc(C(F)(F)F)cc2Cl)ccc1[N+](=O)[O-],inactive,–
CCCC1COC(Cn2cncn2)(c2ccc(Cl)cc2Cl)O1 (stereo not given),inactive,–
COc1nc(NC(C)C)nc(NC(C)C)n1,inactive,–
N#CC(CCc1ccc(Cl)cc1)(Cn1cncn1)c1ccccc1 (stereo not given),inactive,–
COC(=O)C(C)Oc1ccc(Oc2ccc(Cl)cc2Cl)cc1 (stereo not given),inactive,–
CC(C)C1(C)N=C(c2nc3ccccc3cc2C(=O)O)NC1=O (stereo not given),inactive,–
N#Cc1nn(-c2c(Cl)cc(C(F)(F)F)cc2Cl)c(N)c1S(=O)C(F)(F)F (stereo not given),inactive,–
CC1=C(C(=O)Nc2ccccc2)SCCO1,inactive,–
N#Cc1cc(Br)c(O)c(Br)c1,–,57.5 µM (active) and 55.7 µM (active)
CCCCNC(=O)OCC#CI,–,59.5 µM (active) and 78 µM (active)
CC(C)(C)c1ccc(CSc2cnn(C(C)(C)C)c(=O)c2Cl)cc1,inactive,–
Cc1cc(Cl)ccc1OCC(=O)O,inactive,–
COc1nc(C)nc(NC(=O)NS(=O)(=O)c2ccccc2Cl)n1,inactive,–
